Laboratory results taken from the supplement of paper PMC12669032.

Experiments:
Test in all cases: growth AUC relative to DMSO control (median of replicates) (fraction); higher = more growth (less inhibition), active = hit call of the paper
Conditions in all cases: 20 µM; 24 h;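 active = AUC reduced over 20% with Padj below 0.05 in at least 2 of 3 replicates; inactive = otherwise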
Akkermansia muciniphila = system: Akkermansia muciniphila
How it was run: (§1)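 Gut bacterial monocultures were grown anaerobically at 37 °C in mGAM from a starting OD600 of 0.05 with 20 µM compound (1% DMSO), in round-bottom 96-well plates under pierced gas-permeable seals, and OD600 was read hourly for 24 h. With the minimum OD set to 0, area under the growth curve was normalised to the plate median of solvent-only wells, or to row and column medians on the industrial chemical plate. Each value is the median of three biological replicates grown on separate days.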

Bacteroides caccae = system: Bacteroides caccae
How it was run: as §1

Bacteroides clarus = system: Bacteroides clarus
How it was run: as §1

Bacteroides dorei = system: Bacteroides dorei
How it was run: as §1

Bacteroides stercoris = system: Bacteroides stercoris
How it was run: as §1

[1] = system: Bacteroides thetaiotaomicron
How it was run: as §1

Bacteroides uniformis = system: Bacteroides uniformis
How it was run: as §1

[2] = system: Bifidobacterium longum subsp. longum
How it was run: as §1

Clostridium difficile = system: Clostridium difficile
How it was run: as §1

Collinsella aerofaciens = system: Collinsella aerofaciens
How it was run: as §1

Coprococcus comes = system: Coprococcus comes
How it was run: as §1

Escherichia coli ED1a = system: Escherichia coli ED1a
How it was run: as §1

Escherichia coli IAI1 = system: Escherichia coli IAI1
How it was run: as §1

Eubacterium rectale = system: Eubacterium rectale
How it was run: as §1

[3] = system: Fusobacterium nucleatum subsp. animalis
How it was run: as §1

Lactobacillus gasseri = system: Lactobacillus gasseri
How it was run: as §1

Lactobacillus paracasei = system: Lactobacillus paracasei
How it was run: as §1

Odoribacter splanchnicus = system: Odoribacter splanchnicus
How it was run: as §1

[4] = system: Parabacteroides distasonis
How it was run: as §1

Parabacteroides merdae = system: Parabacteroides merdae
How it was run: as §1

Measured: growth AUC

CCC(C)(C)c1ccc(O)cc1
inactive: Akkermansia muciniphila 0.91 | Bacteroides caccae 1.01 | Bacteroides clarus 0.981 | Bacteroides dorei 1.03 | Bacteroides stercoris 0.859 | [1] 1 | Bacteroides uniformis 1 | [2] 1.08 | Clostridium difficile 1.06 | Collinsella aerofaciens 1.01 | Coprococcus comes 1.03 | Escherichia coli ED1a 0.978 | Escherichia coli IAI1 0.985 | Eubacterium rectale 0.953 | [3] 1 | Lactobacillus gasseri 0.957 | Lactobacillus paracasei 0.999 | Odoribacter splanchnicus 1.08 | [4] 1.03 | Parabacteroides merdae 1.01

CC(C)(C)c1ccc(CCOc2ncnc3ccccc23)cc1
inactive: Akkermansia muciniphila 1.16 | Bacteroides caccae 0.952 | Bacteroides clarus 0.973 | Bacteroides dorei 0.921 | Bacteroides stercoris 0.872 | [1] 0.975 | Bacteroides uniformis 0.944 | [2] 0.996 | Clostridium difficile 0.98 | Collinsella aerofaciens 0.943 | Coprococcus comes 0.98 | Escherichia coli ED1a 0.976 | Escherichia coli IAI1 0.973 | Eubacterium rectale 0.905 | [3] 0.887 | Lactobacillus gasseri 0.924 | Lactobacillus paracasei 0.942 | Odoribacter splanchnicus 0.834 | Parabacteroides merdae 0.934
active: [4] 0.795

CC1=C(C(=O)Nc2ccccc2)S(=O)(=O)CCO1
inactive: Akkermansia muciniphila 0.915 | Bacteroides caccae 0.983 | Bacteroides clarus 0.976 | Bacteroides dorei 0.977 | Bacteroides stercoris 1.02 | [1] 0.994 | Bacteroides uniformis 0.981 | [2] 0.944 | Clostridium difficile 0.973 | Collinsella aerofaciens 1.02 | Coprococcus comes 0.986 | Escherichia coli ED1a 1.02 | Escherichia coli IAI1 0.994 | Eubacterium rectale 0.985 | [3] 0.959 | Lactobacillus gasseri 0.998 | Lactobacillus paracasei 0.981 | Odoribacter splanchnicus 0.962 | [4] 0.975 | Parabacteroides merdae 1

C=CCC1=C(C)C(OC(=O)C2C(C=C(C)C)C2(C)C)CC1=O (mixture of isomers)
inactive: Akkermansia muciniphila 1.05 | Bacteroides caccae 0.96 | Bacteroides clarus 1.04 | Bacteroides dorei 0.962 | Bacteroides stercoris 0.924 | [1] 0.972 | Bacteroides uniformis 0.936 | [2] 0.96 | Clostridium difficile 0.962 | Collinsella aerofaciens 0.941 | Coprococcus comes 0.963 | Escherichia coli ED1a 0.968 | Escherichia coli IAI1 1.01 | Eubacterium rectale 1.09 | [3] 1.01 | Lactobacillus gasseri 0.818 | Lactobacillus paracasei 0.943 | Odoribacter splanchnicus 1.01 | [4] 0.771 | Parabacteroides merdae 0.955

OCC(O)CCl (stereo not given)
inactive: Akkermansia muciniphila 1.01 | Bacteroides caccae 1.01 | Bacteroides clarus 0.998 | Bacteroides dorei 1.01 | Bacteroides stercoris 1.02 | [1] 0.984 | Bacteroides uniformis 1 | [2] 0.965 | Clostridium difficile 1.01 | Collinsella aerofaciens 1.01 | Coprococcus comes 0.999 | Escherichia coli ED1a 0.947 | Escherichia coli IAI1 1 | Eubacterium rectale 1 | [3] 0.987 | Lactobacillus gasseri 0.993 | Lactobacillus paracasei 0.978 | Odoribacter splanchnicus 1.01 | [4] 1.02 | Parabacteroides merdae 0.991

O=C(NC(=O)c1c(F)cccc1F)Nc1ccc(Cl)cc1
inactive: Akkermansia muciniphila 1.14 | Bacteroides caccae 1.01 | Bacteroides clarus 0.996 | Bacteroides dorei 0.998 | Bacteroides stercoris 0.974 | [1] 0.997 | Bacteroides uniformis 1.01 | [2] 0.954 | Clostridium difficile 1.01 | Collinsella aerofaciens 0.955 | Coprococcus comes 0.97 | Escherichia coli ED1a 0.993 | Escherichia coli IAI1 1 | Eubacterium rectale 1.01 | [3] 0.987 | Lactobacillus gasseri 0.93 | Lactobacillus paracasei 0.965 | Odoribacter splanchnicus 0.985 | [4] 1.07 | Parabacteroides merdae 0.99

CS(=O)(=O)c1ccc(C(=O)C2C(=O)CCCC2=O)c(Cl)c1
inactive: Akkermansia muciniphila 0.92 | Bacteroides caccae 1.01 | Bacteroides clarus 1.01 | Bacteroides dorei 1.01 | Bacteroides stercoris 1.04 | [1] 1.01 | Bacteroides uniformis 1 | [2] 0.967 | Clostridium difficile 1.11 | Collinsella aerofaciens 1.05 | Coprococcus comes 0.974 | Escherichia coli ED1a 1.01 | Escherichia coli IAI1 1.03 | Eubacterium rectale 0.916 | [3] 1.05 | Lactobacillus gasseri 1.09 | Lactobacillus paracasei 1.03 | Odoribacter splanchnicus 1.04 | [4] 1.04 | Parabacteroides merdae 1.01

CCCCOCN(C(=O)CCl)c1c(CC)cccc1CC
inactive: Akkermansia muciniphila 1.07 | Bacteroides caccae 0.909 | Bacteroides clarus 0.955 | Bacteroides dorei 0.944 | Bacteroides stercoris 1.25 | [1] 0.923 | Bacteroides uniformis 0.954 | [2] 0.996 | Clostridium difficile 0.979 | Collinsella aerofaciens 0.928 | Coprococcus comes 0.996 | Escherichia coli ED1a 1.02 | Escherichia coli IAI1 1.04 | Eubacterium rectale 1.03 | [3] 1.12 | Lactobacillus gasseri 1.02 | Lactobacillus paracasei 1.04 | Odoribacter splanchnicus 0.909 | [4] 0.963 | Parabacteroides merdae 0.976

COC(=O)C1(O)c2ccccc2-c2ccccc21
inactive: Akkermansia muciniphila 0.893 | Bacteroides caccae 1.03 | Bacteroides clarus 0.97 | Bacteroides dorei 1 | Bacteroides stercoris 1.01 | [1] 0.981 | Bacteroides uniformis 0.984 | [2] 0.996 | Clostridium difficile 0.991 | Collinsella aerofaciens 1.03 | Coprococcus comes 0.939 | Escherichia coli ED1a 0.966 | Escherichia coli IAI1 1.01 | Eubacterium rectale 0.95 | [3] 0.911 | Lactobacillus gasseri 1.07 | Lactobacillus paracasei 1 | Odoribacter splanchnicus 0.988 | [4] 1.03 | Parabacteroides merdae 0.993

COP(=S)(OC)Oc1cc(Cl)c(Br)cc1Cl
inactive: Akkermansia muciniphila 0.9 | Bacteroides caccae 0.961 | Bacteroides clarus 0.966 | Bacteroides dorei 0.995 | Bacteroides stercoris 1.03 | [1] 0.963 | Bacteroides uniformis 1.01 | [2] 0.971 | Clostridium difficile 0.966 | Collinsella aerofaciens 0.978 | Coprococcus comes 0.982 | Escherichia coli ED1a 0.987 | Escherichia coli IAI1 0.965 | Eubacterium rectale 1.03 | [3] 0.952 | Lactobacillus gasseri 1.06 | Lactobacillus paracasei 0.996 | Odoribacter splanchnicus 1.02 | [4] 0.946 | Parabacteroides merdae 0.917

CC(Cc1ccc(C(C)(C)C)cc1)CN1CCCCC1 (stereo not given)
inactive: Akkermansia muciniphila 0.735 | Bacteroides caccae 0.963 | Bacteroides clarus 0.951 | Bacteroides dorei 1.01 | Bacteroides stercoris 1.15 | [1] 0.974 | Bacteroides uniformis 1.02 | [2] 0.99 | Clostridium difficile 0.971 | Collinsella aerofaciens 0.959 | Coprococcus comes 0.931 | Escherichia coli ED1a 0.998 | Escherichia coli IAI1 0.932 | Eubacterium rectale 1.03 | [3] 1.02 | Lactobacillus gasseri 0.988 | Lactobacillus paracasei 1.03 | Odoribacter splanchnicus 1.05 | [4] 0.946 | Parabacteroides merdae 0.997

ClC1=C(Cl)C2(Cl)[C@H]3[C@H]4O[C@H]4[C@H](Cl)[C@H]3C1(Cl)C2(Cl)Cl (single isomer, unassigned; isomer a)
inactive: Akkermansia muciniphila 1.05 | Bacteroides caccae 0.99 | Bacteroides clarus 0.989 | Bacteroides dorei 1 | Bacteroides stercoris 0.778 | [1] 1.02 | Bacteroides uniformis 0.991 | [2] 1.07 | Clostridium difficile 0.998 | Collinsella aerofaciens 0.949 | Coprococcus comes 0.941 | Escherichia coli ED1a 0.982 | Escherichia coli IAI1 0.971 | Eubacterium rectale 1.05 | [3] 1.08 | Lactobacillus gasseri 0.96 | Lactobacillus paracasei 0.991 | Odoribacter splanchnicus 1.08 | [4] 1.02 | Parabacteroides merdae 0.98

Cc1cc(Cl)ccc1N=CN(C)C.Cl
inactive: Akkermansia muciniphila 1.06 | Bacteroides caccae 0.997 | Bacteroides clarus 1.01 | Bacteroides dorei 1.03 | Bacteroides stercoris 0.972 | [1] 1.01 | Bacteroides uniformis 0.982 | [2] 1.03 | Clostridium difficile 1.04 | Collinsella aerofaciens 0.978 | Coprococcus comes 1.09 | Escherichia coli ED1a 1 | Escherichia coli IAI1 0.98 | Eubacterium rectale 1.01 | [3] 1.01 | Lactobacillus gasseri 1.01 | Lactobacillus paracasei 1.03 | Odoribacter splanchnicus 1 | [4] 1.02 | Parabacteroides merdae 1.01

COCc1c(F)c(F)c(COC(=O)[C@@H]2[C@@H](C=C(Cl)Cl)C2(C)C)c(F)c1F
inactive: Akkermansia muciniphila 1.07 | Bacteroides caccae 0.953 | Bacteroides clarus 1.03 | Bacteroides dorei 1.01 | Bacteroides stercoris 1.29 | [1] 1.03 | Bacteroides uniformis 0.969 | [2] 1.03 | Clostridium difficile 0.994 | Collinsella aerofaciens 1 | Coprococcus comes 0.981 | Escherichia coli ED1a 1.03 | Escherichia coli IAI1 1.02 | Eubacterium rectale 1.09 | [3] 1.09 | Lactobacillus gasseri 1.03 | Lactobacillus paracasei 1.04 | Odoribacter splanchnicus 1.03 | [4] 1 | Parabacteroides merdae 1.01

CCCN(CCOc1c(Cl)cc(Cl)cc1Cl)C(=O)n1ccnc1
active: Coprococcus comes 0.487 | Eubacterium rectale 0.591
inactive: Akkermansia muciniphila 1.05 | Bacteroides caccae 0.886 | Bacteroides clarus 0.967 | Bacteroides dorei 0.941 | Bacteroides stercoris 1.14 | [1] 0.869 | Bacteroides uniformis 0.836 | [2] 0.89 | Clostridium difficile 0.982 | Collinsella aerofaciens 1.02 | Escherichia coli ED1a 1.01 | Escherichia coli IAI1 1.01 | [3] 1 | Lactobacillus gasseri 1.11 | Lactobacillus paracasei 1.17 | Odoribacter splanchnicus 0.94 | [4] 0.871 | Parabacteroides merdae 0.843

O=C(O)c1ccccc1C(=O)Nc1cccc2ccccc12
inactive: Akkermansia muciniphila 1.04 | Bacteroides caccae 1.04 | Bacteroides clarus 1.02 | Bacteroides dorei 1.02 | Bacteroides stercoris 1.18 | [1] 1.01 | Bacteroides uniformis 0.993 | [2] 1.03 | Clostridium difficile 1.01 | Collinsella aerofaciens 1.03 | Coprococcus comes 0.971 | Escherichia coli ED1a 1.05 | Escherichia coli IAI1 1 | Eubacterium rectale 1.08 | [3] 1.06 | Lactobacillus gasseri 0.979 | Lactobacillus paracasei 1.02 | Odoribacter splanchnicus 1.06 | [4] 0.979 | Parabacteroides merdae 0.987
